Measurements taken from PubChem BioAssay (NCATS).
Values joined by “and” are separate entries in the source; they are usually repeats but may differ in a detail not shown here. Equal entries are not always repeated. Results filed as inconclusive are left out. Active and inactive are the calls of the source. The call rests on the fitted dose curve; in most records, active means well fitted curve in the direction sought with a large enough effect; inconclusive means small, poorly fitted or top-dose-only effect, or another doubt; inactive means no such curve, though single readings can be large; an effect the other way counts as inactive or inconclusive. Square brackets hold non-standard residues; d marks the D form. Peptide text beside a SMILES is read from it. * marks the point of attachment. Nva = CCC[C@H](N)C(=O)O; Cbz = O=C(OCc1ccccc1)*

Legend:
[1] = Viability qHTS for spleen associated tyrosine kinase inhibitor (SYKi) naive MV4-11 cells (AID 1963823); further: nearly all actives have a fitted effect of over 40% in size; further: potency means the concentration at half of the fitted maximal effect
Method in brief: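 Viability of MV4-11 AML cells lacking prior SYK inhibitor exposure is scored by CellTiter-Glo luminescence following 72 hr compound incubation at 37 C, 5% CO2, seeded at 500 cells per well.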

[2] = Viability qHTS for spleen associated tyrosine kinase inhibitor (SYKi) drug resistant MV4-11 cells (AID 1963824); further: nearly all actives have a fitted effect of over 35% in size; further: potency means the concentration at half of the fitted maximal effect
Method in brief: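 CellTiter-Glo luminescence, read 10 min after reagent addition, reports viability after a 72 hr compound exposure. Cells are an MV4-11 line made resistant to SYK inhibition, seeded at 500 per well onto compound-containing plates.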

[3] = Quantitative highthroughput screen to assess conditional lethalithy of NOMO1 cells grown in RPMI1640 with untreated serum (RPMI+s) (AID 1963876); further: nearly all actives have a fitted effect of over 35% in size; further: potency means the concentration at half of the fitted maximal effect;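 on Viability: 100% = DMSO wells and 0% = empty wells without cells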
Method in brief: (§1)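 Each medium arm—HPLM with 10% dialyzed FBS, or RPMI1640 with 5 mM glucose and 10% untreated or dialyzed FBS—was screened against an 11-point, 3-fold compound titration for 48 h at 37 °C, with CellTiter-Glo luminescence as endpoint.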

[4] = Quantitative highthroughput screen to assess conditional lethalithy of NOMO1 cells grown in RPMI1640 with dialyzed fetal bovine serum (RPMI+ds) (AID 1963877); further: nearly all actives have a fitted effect of over 30% in size; further: potency means the concentration at half of the fitted maximal effect;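 on Viability: series mostly up to about 46 µM; 100% = DMSO control wells and 0% = empty wells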
Method in brief: as §1

[5] = Quantitative highthroughput screen to assess conditional lethalithy of NOMO1 cells grown in Human Plasma-Like Medium with dialyzed fetal bovine serum (HPLM+ds) (AID 1963878); further: nearly all actives have a fitted effect of over 35% in size; further: potency means the concentration at half of the fitted maximal effect;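 on Viability: 100% = DMSO wells and 0% = empty wells on each plate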
Method in brief: as §1

[6] = Quantitative highthroughput screen to assess conditional lethalithy of P12 Ichikawa cells grown in Human Plasma-Like Medium with dialyzed fetal bovine serum (HPLM+ds) (AID 1963879); details: Potency: viability; further: nearly all actives have a fitted effect of over 35% in size; further: potency means the concentration at half of the fitted maximal effect; on Viability: series mostly up to about 46 µM
Method in brief: as §1

[7] = Quantitative highthroughput screen to assess conditional lethalithy of P12 Ichikawa cells grown in RPMI1640 with untreated serum (RPMI+s) (AID 1963881); details: Potency: viability; further: nearly all actives have a fitted effect of over 35% in size; further: potency means the concentration at half of the fitted maximal effect;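 on Viability: series mostly up to about 46 µM; 100% = DMSO wells and 0% = empty wells without cells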
Method in brief: as §1

[8] = Quantitative highthroughput screen to assess conditional lethalithy of SEM cells grown in Human Plasma-Like Medium with dialyzed fetal bovine serum (HPLM+ds) (AID 1963882); further: nearly all actives have a fitted effect of over 35% in size; further: potency means the concentration at half of the fitted maximal effect; on Viability: series mostly up to about 46 µM
Method in brief: as §1

[9] = Quantitative highthroughput screen to assess conditional lethalithy of SEM cells grown in RPMI1640 with unreated serum (RPMI+s) (AID 1963883); further: nearly all actives have a fitted effect of over 35% in size; further: potency means the concentration at half of the fitted maximal effect;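 on Viability: 100% = DMSO wells and 0% = empty wells without cells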
Method in brief: as §1

[10] = Quantitative highthroughput screen to assess conditional lethalithy of SEM cells grown in RPMI1640 with dialyzed fetal bovine serum (RPMI+ds) (AID 1963884); further: nearly all actives have a fitted effect of over 35% in size; further: potency means the concentration at half of the fitted maximal effect;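 on Viability: series mostly up to about 46 µM; 100% = DMSO control wells and 0% = empty wells without cells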
Method in brief: as §1

[11] = Cellular viability qHTS for adrenocortical cancer (ACC) cell line SW-13 (AID 1963989); details: SW-13 ACC cells viability, CellTiter-Glo, 48 h; activity (max response): active compounds read low; further: nearly all actives have a fitted effect of over 65% in size; further: potency means the concentration at half of the fitted maximal effect;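 on activity (max response): cells grown in serum-free medium with ITS supplement; on the % scale 0 is the no-effect control and ±100 the full control effect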
Method in brief: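 Here, serum-free SW-13 cultures were dosed up to 46 uM. Following 48 h, ATP-dependent luminescence (CellTiter-Glo) reported viable cells, and logistic modeling produced IC50 values.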

[12] = Cellular viability qHTS for adrenocortical cancer (ACC) cell line NCI-H295R (AID 1963990); further: nearly all actives have a fitted effect of over 60% in size; further: potency means the concentration at half of the fitted maximal effect
Method in brief: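 Viability of NCI-H295R after 48 h of treatment (final up to 46 uM) measured through cellular ATP luminescence.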

[13] = Quantitative highthroughput screen to assess conditional lethalithy of P12 Ichikawa cells grown in RPMI1640 with dialyzed fetal bovine serum (RPMI+ds) (AID 1963880); details: Potency: P12-Ichikawa viability
Method in brief: as §1

CCC[C@@H](C=O)NC(=O)[C@H](CC(C)C)NC(=O)[C@H](CC(C)C)NC(=O)OCc1ccccc1 (Cbz-Leu-Leu-[Nva]-aldehyde)
active: Potency [1] 0.742 µM | Potency [2] 0.934 µM | Potency [3] 1.32 µM | Potency [4] 2.64 µM | Potency [5] 1.87 µM | Potency [6] 3.32 µM | Potency [7] 2.64 µM | Potency [8] 2.35 µM | Potency [9] 0.526 µM | Potency [10] 1.48 µM | Potency [11] 2 µM | Potency [12] 1.58 µM

COc1ccc2[nH]cc(CCNC(C)=O)c2c1
inactive: Potency [1] | Potency [2] | Potency [3] | Potency [4] | Potency [5] | Potency [6] | Potency [13] | Potency [9] | Potency [10] | activity (max response) [11] -5.05% and -7.41% | Potency [12]

CCc1cccc2c3c([nH]c12)C(CC)(CC(=O)O)OCC3 (stereo not drawn)
inactive: Potency [1] | Potency [2] | Potency [3] | Potency [4] | Potency [5] | Potency [6] | Potency [13] | Potency [7] | activity (max response) [11] 7.18% | Potency [12]

Cc1ccc(C(=O)Nc2cccc(C(F)(F)F)c2)cc1Nc1nc(-c2cccnc2)nc2c1cnn2C
inactive: Potency [3] | Potency [4] | Potency [5] | Potency [6] | Potency [13]
active: Potency [1] 8.33 µM | Potency [2] 6.61 µM | Potency [11] 2.51 µM | Potency [12] 3.16 µM

Oc1cc2c(cc1O)C1c3ccc(O)c(O)c3OCC1(O)C2 (stereo not drawn)
inactive: Potency [3] | Potency [4] | Potency [5] | Potency [6] | Potency [13] | Potency [8] | Potency [9] | Potency [10] | Potency [12]
active: Potency [1] 16.6 µM | Potency [2] 14.8 µM

Cc1ncc([N+](=O)[O-])n1CC(C)O (stereo not drawn)
inactive: Potency [1] | Potency [2] | Potency [3] | Potency [4] | Potency [5] | Potency [6] | Potency [13] | activity (max response) [11] -11% | Potency [12]

Nc1ncnc2ccccc12
inactive: Potency [1] | Potency [2] | Potency [3] | Potency [4] | Potency [5] | Potency [6] | Potency [13] | Potency [8] | Potency [9] | Potency [10] | activity (max response) [11] 12% | Potency [12]

c1cc(OCCN2CCCCC2)cc(-c2n[nH]c3ccc(-c4ncn[nH]4)cc23)c1
active: Potency [1] 0.651 µM | Potency [2] 1.16 µM
inactive: Potency [3] | Potency [4] | Potency [5] | Potency [6] | Potency [13] | Potency [7] | Potency [12]
